In the supplement of paper PMC10981050:
Counter-ions that a name gives are not always drawn.

tested on: OCI-AML2; experiment: cell viability relative to vehicle control; higher = less cytotoxic; conditions: 10 µM; SRSF2 genotype: P95H/wt
Summary of the method: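 Each screen used CRISPR-edited mutant and wild-type clones from four leukaemia lines. Compounds were acoustically dispensed at a single 10 µM dose, and CellTiter-Glo luminescence was read after 48 h with the supernatant first removed. Viability was analysed in Genedata Screener and given as percent of the on-plate vehicle control.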

Row | SMILES | cell viability
1 | CCOc1ccc2ccccc2c1C(=O)N[C@@H]1C(=O)N2[C@@H]1SC(C)(C)[C@@H]2C(=O)O [Nafcillin Sodium] | 98%
2 | C[C@@H](O)[C@H]1C(=O)N2C(C(=O)O)=C(S[C@@H]3CN[C@H](CNS(N)(=O)=O)C3)[C@H](C)[C@H]12 [Doripenem Hydrate] | 96.4%
3 | NC(=O)c1ccc(-c2nc(-c3ccc4c(c3)OCCO4)c(-c3ccccn3)[nH]2)cc1 | 99.6%
4 | O=C1CCc2c(ccc3ccccc23)O1 [Splitomicin] | 96.9%
5 | Cc1nc(-c2cn3c(n2)-c2ccc(-c4cnn(C(C)(C)C(N)=O)c4)cc2OCC3)n(C(C)C)n1 | 8.91%
6 | CN(CCOc1ccc(NS(C)(=O)=O)cc1)CCc1ccc(NS(C)(=O)=O)cc1 [Dofetilide (Tikosyn)] | 99%
7 | COC1CCN(C(=O)c2cc(Cc3n[nH]c(=O)c4ccccc34)ccc2F)CC1 | 51.2%
8 | Cc1[nH]c(=O)c(C#N)cc1-c1ccncc1 [Milrinone (Primacor)] | 101%
9 | CC(C)C[C@H](NC(=O)[C@@H](NC(=O)c1cccc(-c2ccccc2)n1)[C@@H](C)O)B(O)O | 0.41%
10 | CC(C)(C#N)c1cc(Cn2cncn2)cc(C(C)(C)C#N)c1 [Anastrozole] | 93.5%
11 | CC(ONC(=O)c1cc(C(F)(F)F)cc(C(F)(F)F)c1)C(=O)Nc1ccc(Cl)cc1 (configuration not stated) | 82%
12 | CS(=O)(=O)Nc1cc2occ(NC=O)c(=O)c2cc1Oc1ccccc1 [Iguratimod] | 117%
13 | CC1(C)CC[C@]2(C(=O)O)[C@H](O)C[C@]3(C)C(=CC[C@@H]4[C@@]5(C)CC[C@H](O)[C@@](C)(C=O)[C@@H]5CC[C@]43C)[C@@H]2C1 [Quillaic acid] | 98.9%
14 | C[C@@H]1O[C@@H](O[C@H]2[C@H](O[C@H]3CC[C@@]4(C)[C@@H](CC[C@]5(C)[C@@H]4CC=C4[C@@H]6CC(C)(C)CC[C@]6(C(=O)O)CC[C@]45C)[C@]3(C)CO)OC[C@H](O[C@@H]3O[C@H](CO)[C@@H](O)[C@H](O)[C@H]3O)[C@@H]2O)[C@H](O)[C@H](O)[C@H]1O [Pulsatilla saponin D] | 0.5%
15 | C=C1CCC[C@]2(C)C=C3OC(=O)C(C)=C3C[C@@H]12 [Atractylenolide I] | 116%
16 | C#CCN[C@@H]1CCc2ccccc21 [Rasagiline mesylate] | 108%
17 | CN1CC[C@H](c2c(O)cc(O)c3c(=O)cc(-c4ccccc4Cl)oc23)[C@H](O)C1 [Flavopiridol (Alvocidib)] | 4.93%
18 | O=C(O)[C@H]1CSC(c2nc3ccc(O)cc3s2)=N1 [D-Luciferin] | 86.7%
19 | CCCCCCOC(=O)c1cc(=O)c(O)c2c(O)c(O)c(OC)cc2c1 | 19.8%
20 | CC1(C)OC(=O)C=C[C@]2(C)[C@H]3CC[C@@]4(C)[C@H](c5ccoc5)OC(=O)[C@H]5O[C@]54[C@]3(C)C(=O)C[C@@H]12 [Obacunone] | 91.1%
21 | Cc1cc(/N=N/c2ccc(S(=O)(=O)Nc3ccccn3)cc2)c(N)cc1O | 26.2%
22 | CC(C)OC(=O)CCC/C=C\C[C@@H]1[C@@H](CC[C@@H](O)CCc2ccccc2)[C@H](O)C[C@@H]1O [Latanoprost] | 97.8%
23 | COc1c(O[C@@H]2O[C@H](CO)[C@@H](O)[C@H](O)[C@H]2O)cc2occ(-c3ccc(O)cc3)c(=O)c2c1O [Tectoridin] | 91%
24 | Cc1ccccc1C(OCCN(C)C)c1ccccc1 (configuration not stated) [Orphenadrine citrate (Norflex)] | 83.2%
25 | CCCCCCCCCCCCCCCC(=O)O[C@@H]1[C@@H](O)[C@@H](O)[C@@H]([C@H](NC(=O)[C@@H]2C[C@@H](CCC)CN2C)[C@H](C)Cl)O[C@@H]1SC [Clindamycin palmitate HCl] | 93.6%
26 | CN(C)c1ccc(-c2nc3ncc(Cl)c(N4CCN(CC(=O)Nc5nccs5)CC4)c3[nH]2)cc1 | 92.4%
27 | C[C@]12CC[C@@H]3c4ccc(O)cc4CC[C@H]3[C@@H]1CC[C@@H]2O [Estradiol] | 101%
28 | COc1cc(OCc2cccc(-c3ccccc3)c2C)cc(OC)c1CN1CCCC[C@H]1C(=O)O [PD-1/PD-L1 inhibitor 1] | 68.2%

same assay, conditions: 10 µM; SRSF2 genotype: wt/wt

Row | SMILES | cell viability
29 | Oc1ccc(OCc2ccccc2)cc1 [Monobenzone (Benoquin)] | 47.3%
30 | CNCCCC12CCC(c3ccccc31)c1ccccc12 [Maprotiline hydrochloride] | 56.8%
31 | O=C(O)[C@H]1O[C@@H](Oc2cc3oc(-c4ccc(O)cc4)cc(=O)c3c(O)c2O)[C@H](O)[C@@H](O)[C@@H]1O [Scutellarin] | 109%
32 | Cn1nnc(-c2ccc(-c3ccc(N4C[C@H](COP(=O)(O)O)OC4=O)cc3F)cn2)n1 [Tedizolid Phosphate] | 87.8%
33 | Cc1onc(-c2c(F)cccc2Cl)c1C(=O)N[C@@H]1C(=O)N2[C@@H]1SC(C)(C)[C@@H]2C(=O)O [Flucloxacillin sodium] | 107%
34 | CC(=O)Nc1ccccc1 [Acetanilide (Antifebrin)] | 102%
35 | CCOC(=O)c1c(C)n(C)c2ccc(O)cc12 [Mecarbinate] | 98.1%
36 | CC#CC(=O)N1CCC[C@H]1c1nc(-c2ccc(C(=O)Nc3ccccn3)cc2)c2c(N)nccn12 [Acalabrutinib (ACP-196)] | 96.9%
37 | CN/C(=N\CCSCc1nc[nH]c1C)NC#N [Cimetidine (Tagamet)] | 104%
38 | CCCC1O[C@@H]2C[C@H]3[C@@H]4CCC5=CC(=O)C=C[C@]5(C)[C@H]4[C@@H](O)C[C@]3(C)[C@]2(C(=O)CO)O1 (some centres not stated) [Budesonide] | 87.6%
39 | CO/N=C1\C[C@]2(C[C@@H]3C[C@@H](C/C=C(\C)C[C@@H](C)/C=C/C=C4\CO[C@@H]5[C@H](O)C(C)=C[C@@H](C(=O)O3)[C@]45O)O2)O[C@H](/C(C)=C/C(C)C)[C@H]1C [Moxidectin] | 25.3%
40 | CCOc1ccc2ccccc2c1C(=O)N[C@@H]1C(=O)N2[C@@H]1SC(C)(C)[C@@H]2C(=O)O [Nafcillin Sodium] | 107%
41 | C[C@@H](O)[C@H]1C(=O)N2C(C(=O)O)=C(S[C@@H]3CN[C@H](CNS(N)(=O)=O)C3)[C@H](C)[C@H]12 [Doripenem Hydrate] | 99%
42 | NC(=O)c1ccc(-c2nc(-c3ccc4c(c3)OCCO4)c(-c3ccccn3)[nH]2)cc1 | 96.8%
43 | O=C1CCc2c(ccc3ccccc23)O1 [Splitomicin] | 102%
44 | Cc1nc(-c2cn3c(n2)-c2ccc(-c4cnn(C(C)(C)C(N)=O)c4)cc2OCC3)n(C(C)C)n1 | 22.8%
45 | CN(CCOc1ccc(NS(C)(=O)=O)cc1)CCc1ccc(NS(C)(=O)=O)cc1 [Dofetilide (Tikosyn)] | 107%
46 | COC1CCN(C(=O)c2cc(Cc3n[nH]c(=O)c4ccccc34)ccc2F)CC1 | 62.1%
47 | Cc1[nH]c(=O)c(C#N)cc1-c1ccncc1 [Milrinone (Primacor)] | 96%
48 | CC(C)C[C@H](NC(=O)[C@@H](NC(=O)c1cccc(-c2ccccc2)n1)[C@@H](C)O)B(O)O | 2.11%

Row | SMILES | cell viability
49 | CC(C)(C#N)c1cc(Cn2cncn2)cc(C(C)(C)C#N)c1 [Anastrozole] | 95.3%
50 | CC(ONC(=O)c1cc(C(F)(F)F)cc(C(F)(F)F)c1)C(=O)Nc1ccc(Cl)cc1 (configuration not stated) | 90.7%
51 | CS(=O)(=O)Nc1cc2occ(NC=O)c(=O)c2cc1Oc1ccccc1 [Iguratimod] | 123%
52 | CC1(C)CC[C@]2(C(=O)O)[C@H](O)C[C@]3(C)C(=CC[C@@H]4[C@@]5(C)CC[C@H](O)[C@@](C)(C=O)[C@@H]5CC[C@]43C)[C@@H]2C1 [Quillaic acid] | 96.8%
53 | C[C@@H]1O[C@@H](O[C@H]2[C@H](O[C@H]3CC[C@@]4(C)[C@@H](CC[C@]5(C)[C@@H]4CC=C4[C@@H]6CC(C)(C)CC[C@]6(C(=O)O)CC[C@]45C)[C@]3(C)CO)OC[C@H](O[C@@H]3O[C@H](CO)[C@@H](O)[C@H](O)[C@H]3O)[C@@H]2O)[C@H](O)[C@H](O)[C@H]1O [Pulsatilla saponin D] | 0.54%
54 | C=C1CCC[C@]2(C)C=C3OC(=O)C(C)=C3C[C@@H]12 [Atractylenolide I] | 91.6%
55 | C#CCN[C@@H]1CCc2ccccc21 [Rasagiline mesylate] | 107%
56 | CN1CC[C@H](c2c(O)cc(O)c3c(=O)cc(-c4ccccc4Cl)oc23)[C@H](O)C1 [Flavopiridol (Alvocidib)] | 15.2%
57 | O=C(O)[C@H]1CSC(c2nc3ccc(O)cc3s2)=N1 [D-Luciferin] | 87.9%
58 | CCCCCCOC(=O)c1cc(=O)c(O)c2c(O)c(O)c(OC)cc2c1 | 42.4%
59 | CC1(C)OC(=O)C=C[C@]2(C)[C@H]3CC[C@@]4(C)[C@H](c5ccoc5)OC(=O)[C@H]5O[C@]54[C@]3(C)C(=O)C[C@@H]12 [Obacunone] | 93.6%
60 | Cc1cc(/N=N/c2ccc(S(=O)(=O)Nc3ccccn3)cc2)c(N)cc1O | 48.7%
61 | CC(C)OC(=O)CCC/C=C\C[C@@H]1[C@@H](CC[C@@H](O)CCc2ccccc2)[C@H](O)C[C@@H]1O [Latanoprost] | 98.3%
62 | COc1c(O[C@@H]2O[C@H](CO)[C@@H](O)[C@H](O)[C@H]2O)cc2occ(-c3ccc(O)cc3)c(=O)c2c1O [Tectoridin] | 97.8%
63 | Cc1ccccc1C(OCCN(C)C)c1ccccc1 (configuration not stated) [Orphenadrine citrate (Norflex)] | 95%
64 | CCCCCCCCCCCCCCCC(=O)O[C@@H]1[C@@H](O)[C@@H](O)[C@@H]([C@H](NC(=O)[C@@H]2C[C@@H](CCC)CN2C)[C@H](C)Cl)O[C@@H]1SC [Clindamycin palmitate HCl] | 101%
65 | CN(C)c1ccc(-c2nc3ncc(Cl)c(N4CCN(CC(=O)Nc5nccs5)CC4)c3[nH]2)cc1 | 95.1%
66 | C[C@]12CC[C@@H]3c4ccc(O)cc4CC[C@H]3[C@@H]1CC[C@@H]2O [Estradiol] | 111%
67 | COc1cc(OCc2cccc(-c3ccccc3)c2C)cc(OC)c1CN1CCCC[C@H]1C(=O)O [PD-1/PD-L1 inhibitor 1] | 73.2%
